According to the supplement of paper PMC3334620:
The full ranking holds about 33,000 sequences; the median of “E-score (-0.5 to 0.5)” is about -0.015, and the highest 2% start at about 0.3. Shown is part of a subset that was picked to be rich in the highest values.

target: T1, Abf1 (UniProt P14164); test: PBM E-score (8-mer binding enrichment) (E-score (-0.5 to 0.5)); higher = stronger / more preferred TF binding; conditions: protein concentration: 200 nM; construct: GST-full length
T1 sequence: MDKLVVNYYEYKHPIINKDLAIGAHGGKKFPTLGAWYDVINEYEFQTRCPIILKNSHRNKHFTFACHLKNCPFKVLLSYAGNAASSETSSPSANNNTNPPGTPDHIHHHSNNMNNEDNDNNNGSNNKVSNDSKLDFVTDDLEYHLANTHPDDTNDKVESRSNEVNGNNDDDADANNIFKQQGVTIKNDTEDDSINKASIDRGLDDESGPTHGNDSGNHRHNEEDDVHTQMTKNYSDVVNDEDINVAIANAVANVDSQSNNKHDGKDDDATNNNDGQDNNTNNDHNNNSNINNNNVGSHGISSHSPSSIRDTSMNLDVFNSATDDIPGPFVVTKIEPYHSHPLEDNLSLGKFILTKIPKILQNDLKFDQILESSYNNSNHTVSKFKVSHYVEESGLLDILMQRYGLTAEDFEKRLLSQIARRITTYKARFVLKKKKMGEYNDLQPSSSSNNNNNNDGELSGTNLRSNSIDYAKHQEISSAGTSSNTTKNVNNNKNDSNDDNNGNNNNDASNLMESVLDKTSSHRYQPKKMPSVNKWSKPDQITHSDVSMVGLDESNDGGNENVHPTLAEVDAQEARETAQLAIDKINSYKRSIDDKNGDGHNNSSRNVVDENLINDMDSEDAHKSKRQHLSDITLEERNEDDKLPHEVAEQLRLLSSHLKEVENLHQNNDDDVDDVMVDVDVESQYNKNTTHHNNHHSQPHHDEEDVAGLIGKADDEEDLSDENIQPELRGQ
Procedure, shortened: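 Yeast transcription factors, full-length or as DNA-binding domains, were expressed with a GST tag using PURExpress in vitro transcription/translation. At about 100-200 nM they were applied to universal all-10-mer Agilent arrays, double-stranded by primer extension on fresh or once-stripped slides. Fluorescent anti-GST detected bound protein, and masliner normalised the scans. E-scores for ungapped eight-base words, pooled with reverse complements, came from the Universal PBM Analysis Suite.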

Row | Sequence | PBM E-score
1 | TGTGCACA | 0.0303
2 | CACGAAAG | 0.272
3 | AGGTGAGA | 0.0141
4 | ACTGGTCT | -0.176
5 | ACCCTCGA | -0.17
6 | GCATACGC | -0.149
7 | CCACGAAG | 0.0703
8 | TACGAAGA | 0.334
9 | AATCTCTC | 0.0576
10 | CACGATCA | 0.272
11 | AGATCGCA | 0.0409
12 | AACGGCGT | 0.227
13 | ATGACATC | 0.308
14 | ATTATGCG | 0.303
15 | CAGTCCAA | -0.177
16 | AGCCGTCC | 0.0251
17 | ATCATGAA | 0.121
18 | GGTGATGA | 0.34
19 | AAATCTAG | 0.045
20 | GCGTACCA | -0.0406
21 | CCGTCATA | 0.37
22 | CGTACTCC | 0.203
23 | AGTACGAG | 0.00494
24 | GTATATCA | 0.386
25 | ACAGTGTC | -0.155

Row | Sequence | PBM E-score
26 | ATGATGAC | 0.306
27 | AGGACAAT | 0.125
28 | ATCTATTC | 0.114
29 | GCACCGTA | 0.0841
30 | AATCATGA | 0.274
31 | ACGATAGG | 0.233
32 | AACAGAGC | -0.0439
33 | GTGTGACA | 0.116
34 | GAATGAAC | -0.112
35 | AATGTCGG | -0.0313
36 | GTGACACA | 0.343
37 | GATGGTGA | 0.0135
38 | AAATATGT | 0.334
39 | CAGACGAC | 0.191
40 | AACGGCGC | 0.123
41 | CCGTGACA | 0.363
42 | GGACAAAA | -0.0523
43 | GCCCAAAA | -0.114
44 | AGTGATGG | 0.056
45 | CCCATTTA | -0.0213
46 | ATAATAGC | 0.0936
47 | CTAAGTGA | 0.327
48 | ACGACCAA | 0.182
49 | AAGTCCCC | -0.149
50 | GGCTCGAC | -0.0785

Row | Sequence | PBM E-score
51 | AGCGTTTG | -0.116
52 | GTCTAAAC | 0.00585
53 | GTCCGGTA | 0.00344
54 | GTGGACAC | -0.0874
55 | GCACACGA | 0.303
56 | AGTTATCG | 0.223
57 | CGCGCCTC | -0.14
58 | GCGTGACC | 0.108
59 | CACACGAC | 0.295
60 | GCCTACCC | -0.25
61 | ATTTATCC | 0.317
62 | CACAGTGA | 0.109
63 | ATCTGTCA | 0.212
64 | CGGTGACG | 0.235
65 | AACGATAA | 0.294
66 | ACGTCACA | 0.0823
67 | AAACGAAA | 0.159
68 | ATGATGCA | 0.309
69 | AGACGACA | 0.264
70 | GATATATA | 0.289
71 | AGAGACCC | -0.221
72 | ATCGTCAA | 0.342
73 | GATATCAC | 0.414
74 | AGTCAGCC | -0.181
75 | ACAGCTCT | -0.248

Row | Sequence | PBM E-score
76 | AGTCCCCG | -0.265
77 | CTCTCACC | -0.0855
78 | CCGCCATA | -0.072
79 | AAGTGGTC | -0.131
80 | CGTACACA | 0.318
81 | ACCGCTGC | -0.252
82 | TCAATAGA | -0.172
83 | TCTCTCCA | -0.031
84 | AGCTTGAA | -0.106
85 | GTGATCCA | 0.132
86 | ATAATCCG | -0.0846
87 | TCGATAAA | 0.207
88 | ACACTCAA | 0.123
89 | AGACCTAA | -0.206
90 | CTGACAAC | -0.0598
91 | CAGCTTGA | -0.141
92 | CGCATATC | 0.239
93 | CCGTTTGC | -0.0132
94 | GAACTTAC | 0.0577
95 | ATATACCA | 0.173
96 | CATGACAG | 0.0583
97 | AGGTATGC | 0.0905
98 | CCACCGTA | 0.341
99 | CATCATCA | 0.254
100 | AATAAAAT | 0.2

Row | Sequence | PBM E-score
101 | CAACGATA | 0.25
102 | CCAGGATA | 0.126
103 | GGAGCCTA | -0.064
104 | GTCGTGCA | 0.374
105 | GACAATCC | 0.0976
106 | AGGTACCT | -0.101
107 | GTTTATGA | 0.11
108 | CGACGACA | 0.311
109 | ATACTGTA | 0.0204
110 | ATACGGAA | 0.299
111 | GAACTTCC | -0.12
112 | AACGATAT | 0.385
113 | CTCAATGA | 0.0427
114 | ACATGACA | 0.256
115 | CATTATCG | 0.0198
116 | AGGCCCTA | -0.113
117 | ACCGTACA | 0.327
118 | GACTCATA | -0.0291
119 | CCGTGACC | 0.157
120 | TTTTAAAA | 0.0597
121 | CTATTAAA | -0.0136
122 | CGTGCAAC | 0.247
123 | AGTGTTCA | -0.11
124 | TACGACAA | 0.298
125 | GGTCGTGA | 0.195

Row | Sequence | PBM E-score
126 | GGGACAAC | -0.0272
127 | ATGACAGG | -0.0297
128 | ACACCCGT | -0.04
129 | AAACGATC | 0.286
130 | GGATGTCA | 0.171
131 | GTGATAAC | 0.371
132 | ACTGGTCG | -0.0382
133 | AATTACGA | 0.186
134 | ACACTACA | 0.169
135 | CGCGGCGC | -0.00706
136 | GCGTAGAA | 0.0196
137 | ATGATACA | 0.202
138 | CAGAAACA | -0.0715
139 | TCTTATCA | 0.316
140 | CAGCGATA | 0.16
141 | AATTCACT | -0.102
142 | CCGACAGA | -0.00185
143 | GCTTTATA | -0.0302
144 | CAGCGGAC | -0.105
145 | CTGTCGCC | -0.202
146 | CTATCATC | 0.151
147 | CAGATCAC | 0.284
148 | GCGGACGA | 0.276
149 | ATAAGATG | 0.201
150 | ACTTTGTC | 0.217

Row | Sequence | PBM E-score
151 | GCGATTTA | 0.114
152 | CGATATTC | 0.225
153 | CGTCCAGC | -0.0241
154 | ACACACGA | 0.279
155 | TCATGTCA | 0.332
156 | AATTTCAT | 0.134
157 | ATCGTTGA | 0.208
158 | ACGATGGG | -0.08
159 | AGGTCACC | 0.282
160 | GTAATGCA | -0.123
161 | ACGACAAG | 0.215
162 | GCACTATA | 0.017
163 | GTTAGTGA | 0.17
164 | GTAAAGAA | 0.113
165 | ATTCGTAA | 0.203
166 | ACAGTGAT | 0.294
167 | ACTTCGTC | 0.227
168 | ATAAATAA | 0.246
169 | ATCGTTTG | 0.298
170 | CATAAGGC | 0.16
171 | CATCATGA | 0.298
172 | CGGTGACA | 0.399
